Compound in the assay: C#CCNC(=O)CCSSCCC(=O)NCCc1ccc(C=O)c(C=O)c1
The assay can be described thus: lysine labeling ratio R10:1 (500 µM / 50 µM probe), SILAC-ABPP in living cells; higher = lower intrinsic lysine reactivity toward the probe, active = 2 or less. To be noted: HeLa; probe concentrations 500 vs 50 µM. The method in brief:
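An alkyne-tagged lysine probe with a disulfide linker labelled living HeLa cells in PBS at room temperature at either 50 µM or 500 µM, using SILAC light and heavy cells in forward and reverse label swaps. Lysates were mixed, clicked to biotin-azide, trypsin-digested, enriched on neutravidin, DTT-released, alkylated and measured by LC-MS/MS on a TIMS-TOF Pro. Each lysine's R is the filtered median high-probe/low-probe MS1 peptide ratio, combined as the median over forward and reverse replicates, with 20 as the upper limit.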
UniProt P07942, sequence (P07942 whole entry): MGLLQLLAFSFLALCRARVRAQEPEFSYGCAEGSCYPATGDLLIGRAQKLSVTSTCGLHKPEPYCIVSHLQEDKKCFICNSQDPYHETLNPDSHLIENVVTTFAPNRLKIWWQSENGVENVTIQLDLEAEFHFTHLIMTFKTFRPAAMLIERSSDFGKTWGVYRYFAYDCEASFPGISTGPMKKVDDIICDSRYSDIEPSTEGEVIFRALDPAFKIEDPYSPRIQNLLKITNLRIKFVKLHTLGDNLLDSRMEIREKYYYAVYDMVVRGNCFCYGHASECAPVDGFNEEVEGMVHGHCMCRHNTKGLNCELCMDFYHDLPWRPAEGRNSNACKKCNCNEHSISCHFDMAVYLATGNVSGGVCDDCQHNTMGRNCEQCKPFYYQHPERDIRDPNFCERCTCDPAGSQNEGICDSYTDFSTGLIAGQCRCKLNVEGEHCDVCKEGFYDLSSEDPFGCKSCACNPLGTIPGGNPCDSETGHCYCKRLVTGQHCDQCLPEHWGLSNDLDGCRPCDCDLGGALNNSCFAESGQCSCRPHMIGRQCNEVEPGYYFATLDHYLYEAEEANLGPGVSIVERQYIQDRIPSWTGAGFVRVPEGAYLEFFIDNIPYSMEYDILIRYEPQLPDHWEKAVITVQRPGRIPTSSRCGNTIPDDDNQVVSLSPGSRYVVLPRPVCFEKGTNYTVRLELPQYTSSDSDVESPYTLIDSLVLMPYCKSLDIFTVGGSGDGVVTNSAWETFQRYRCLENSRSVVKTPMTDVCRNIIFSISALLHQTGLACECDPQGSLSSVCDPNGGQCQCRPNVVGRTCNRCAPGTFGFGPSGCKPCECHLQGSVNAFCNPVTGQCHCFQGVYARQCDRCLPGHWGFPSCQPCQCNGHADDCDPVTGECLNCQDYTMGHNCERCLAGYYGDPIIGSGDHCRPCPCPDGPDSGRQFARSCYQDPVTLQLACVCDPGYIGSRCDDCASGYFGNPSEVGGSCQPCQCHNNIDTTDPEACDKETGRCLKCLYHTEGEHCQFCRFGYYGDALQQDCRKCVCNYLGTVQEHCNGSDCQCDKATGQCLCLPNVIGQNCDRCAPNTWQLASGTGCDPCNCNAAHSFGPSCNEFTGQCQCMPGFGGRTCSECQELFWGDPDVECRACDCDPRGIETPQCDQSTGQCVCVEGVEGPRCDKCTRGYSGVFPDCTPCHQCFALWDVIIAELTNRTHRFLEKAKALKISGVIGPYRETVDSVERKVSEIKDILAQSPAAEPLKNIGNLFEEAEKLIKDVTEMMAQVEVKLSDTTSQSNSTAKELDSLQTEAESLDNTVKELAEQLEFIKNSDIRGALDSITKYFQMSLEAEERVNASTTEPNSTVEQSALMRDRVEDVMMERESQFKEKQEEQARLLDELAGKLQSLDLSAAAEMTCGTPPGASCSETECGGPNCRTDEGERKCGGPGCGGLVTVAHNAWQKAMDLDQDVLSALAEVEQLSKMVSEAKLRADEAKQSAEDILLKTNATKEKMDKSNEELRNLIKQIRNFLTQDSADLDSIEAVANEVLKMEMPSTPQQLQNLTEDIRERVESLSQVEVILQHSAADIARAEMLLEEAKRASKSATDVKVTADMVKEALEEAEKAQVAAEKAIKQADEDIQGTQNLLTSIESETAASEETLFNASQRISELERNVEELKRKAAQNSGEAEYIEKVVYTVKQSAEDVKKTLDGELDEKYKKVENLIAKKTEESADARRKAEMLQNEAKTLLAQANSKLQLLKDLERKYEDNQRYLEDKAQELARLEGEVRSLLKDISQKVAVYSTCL
UniProt P56199, sequence (P56199 whole entry): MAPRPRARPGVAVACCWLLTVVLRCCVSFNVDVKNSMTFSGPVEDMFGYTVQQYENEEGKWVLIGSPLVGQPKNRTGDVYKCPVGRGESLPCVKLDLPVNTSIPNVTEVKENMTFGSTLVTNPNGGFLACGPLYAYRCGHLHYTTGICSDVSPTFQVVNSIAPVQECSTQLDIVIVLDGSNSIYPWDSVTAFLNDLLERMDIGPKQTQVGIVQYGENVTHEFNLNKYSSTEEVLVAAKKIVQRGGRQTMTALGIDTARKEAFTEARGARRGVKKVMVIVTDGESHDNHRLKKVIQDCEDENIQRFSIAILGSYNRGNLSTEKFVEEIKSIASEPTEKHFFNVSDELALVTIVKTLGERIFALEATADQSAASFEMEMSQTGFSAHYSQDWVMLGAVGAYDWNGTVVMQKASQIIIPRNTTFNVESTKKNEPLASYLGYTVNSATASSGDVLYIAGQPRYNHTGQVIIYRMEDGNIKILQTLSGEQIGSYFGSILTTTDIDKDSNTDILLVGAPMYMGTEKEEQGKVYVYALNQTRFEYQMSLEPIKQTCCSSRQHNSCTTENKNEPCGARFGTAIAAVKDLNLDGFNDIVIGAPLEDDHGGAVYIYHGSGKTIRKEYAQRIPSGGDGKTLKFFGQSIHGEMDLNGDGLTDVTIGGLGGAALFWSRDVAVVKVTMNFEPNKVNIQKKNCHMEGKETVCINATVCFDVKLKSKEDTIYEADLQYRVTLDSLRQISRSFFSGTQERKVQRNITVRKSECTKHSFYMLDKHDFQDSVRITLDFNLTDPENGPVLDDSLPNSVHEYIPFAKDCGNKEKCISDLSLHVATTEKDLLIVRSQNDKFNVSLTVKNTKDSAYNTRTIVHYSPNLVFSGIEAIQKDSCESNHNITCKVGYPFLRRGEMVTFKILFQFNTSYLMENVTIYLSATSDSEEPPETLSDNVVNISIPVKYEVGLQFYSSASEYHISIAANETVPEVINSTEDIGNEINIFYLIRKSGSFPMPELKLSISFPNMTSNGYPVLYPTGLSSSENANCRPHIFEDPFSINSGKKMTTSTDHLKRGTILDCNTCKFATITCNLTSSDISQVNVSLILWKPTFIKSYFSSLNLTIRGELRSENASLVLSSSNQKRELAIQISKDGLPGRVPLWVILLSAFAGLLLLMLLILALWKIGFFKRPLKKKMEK
UniProt O75051, sequence (O75051 whole entry): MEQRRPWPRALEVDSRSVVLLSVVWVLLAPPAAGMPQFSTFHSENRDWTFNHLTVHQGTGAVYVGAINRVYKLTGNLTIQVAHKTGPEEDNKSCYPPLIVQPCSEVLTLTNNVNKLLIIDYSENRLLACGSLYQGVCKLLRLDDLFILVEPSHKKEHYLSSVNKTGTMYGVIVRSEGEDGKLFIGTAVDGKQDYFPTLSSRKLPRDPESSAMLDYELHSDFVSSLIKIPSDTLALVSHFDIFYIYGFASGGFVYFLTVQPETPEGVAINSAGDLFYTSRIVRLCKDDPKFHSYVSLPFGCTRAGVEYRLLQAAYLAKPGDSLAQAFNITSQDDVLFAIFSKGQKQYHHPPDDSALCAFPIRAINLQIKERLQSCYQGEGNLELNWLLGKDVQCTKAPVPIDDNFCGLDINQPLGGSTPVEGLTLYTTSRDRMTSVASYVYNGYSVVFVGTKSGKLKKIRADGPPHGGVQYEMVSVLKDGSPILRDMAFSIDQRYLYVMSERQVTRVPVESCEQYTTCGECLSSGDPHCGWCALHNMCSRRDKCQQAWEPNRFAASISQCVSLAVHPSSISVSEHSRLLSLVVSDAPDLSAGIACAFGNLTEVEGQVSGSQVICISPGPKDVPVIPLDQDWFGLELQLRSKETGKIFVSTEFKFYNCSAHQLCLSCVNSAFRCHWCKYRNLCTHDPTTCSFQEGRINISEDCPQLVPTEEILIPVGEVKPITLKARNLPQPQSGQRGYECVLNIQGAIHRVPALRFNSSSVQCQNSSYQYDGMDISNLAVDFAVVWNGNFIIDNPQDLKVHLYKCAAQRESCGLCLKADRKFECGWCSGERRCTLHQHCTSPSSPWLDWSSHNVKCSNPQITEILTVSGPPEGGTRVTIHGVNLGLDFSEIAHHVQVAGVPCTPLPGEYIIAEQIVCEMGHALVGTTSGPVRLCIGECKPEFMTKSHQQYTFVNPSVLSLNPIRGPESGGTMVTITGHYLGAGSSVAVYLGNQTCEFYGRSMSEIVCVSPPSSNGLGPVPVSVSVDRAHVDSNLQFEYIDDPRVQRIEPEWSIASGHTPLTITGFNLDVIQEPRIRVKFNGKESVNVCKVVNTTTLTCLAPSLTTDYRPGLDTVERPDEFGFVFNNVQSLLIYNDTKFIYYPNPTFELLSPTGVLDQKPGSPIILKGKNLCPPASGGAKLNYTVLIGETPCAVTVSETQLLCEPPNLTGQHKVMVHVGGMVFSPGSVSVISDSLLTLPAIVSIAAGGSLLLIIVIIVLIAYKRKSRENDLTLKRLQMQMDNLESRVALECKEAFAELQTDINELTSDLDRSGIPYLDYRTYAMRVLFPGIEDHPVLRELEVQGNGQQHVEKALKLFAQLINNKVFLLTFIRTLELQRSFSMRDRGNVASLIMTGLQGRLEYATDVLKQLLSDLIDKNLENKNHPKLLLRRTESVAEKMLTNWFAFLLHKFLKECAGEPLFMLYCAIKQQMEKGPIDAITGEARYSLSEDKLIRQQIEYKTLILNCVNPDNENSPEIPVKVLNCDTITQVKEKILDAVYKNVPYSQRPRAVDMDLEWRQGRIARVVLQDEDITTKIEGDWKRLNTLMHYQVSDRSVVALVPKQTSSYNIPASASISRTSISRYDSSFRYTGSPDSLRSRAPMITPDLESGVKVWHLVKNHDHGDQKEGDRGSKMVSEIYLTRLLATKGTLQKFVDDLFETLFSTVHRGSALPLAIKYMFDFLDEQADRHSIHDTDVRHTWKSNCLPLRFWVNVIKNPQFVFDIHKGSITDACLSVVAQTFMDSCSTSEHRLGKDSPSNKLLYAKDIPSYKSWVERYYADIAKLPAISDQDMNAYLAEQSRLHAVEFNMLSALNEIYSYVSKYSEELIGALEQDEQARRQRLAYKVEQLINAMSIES
UniProt P15328, sequence (P15328 whole entry, looked up): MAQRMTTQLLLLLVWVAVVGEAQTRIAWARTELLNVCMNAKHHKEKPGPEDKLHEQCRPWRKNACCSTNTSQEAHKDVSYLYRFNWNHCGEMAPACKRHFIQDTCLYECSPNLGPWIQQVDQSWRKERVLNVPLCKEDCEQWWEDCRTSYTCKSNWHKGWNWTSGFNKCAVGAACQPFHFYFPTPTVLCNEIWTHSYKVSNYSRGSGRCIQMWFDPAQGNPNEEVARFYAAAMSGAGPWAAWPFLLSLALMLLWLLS
Take UniProt P55145 (lysine site: K45): the “lysine labeling ratio R10:1” value is 4 (inactive).
With “PLXNA2 (lysine site: K820) (UniProt O75051)”, the “lysine labeling ratio R10:1” value was 5.38 (inactive).
To “ITGA1 (lysine site: K291) (UniProt P56199)” belongs 7.48 (inactive); to “ITGAV (lysine site: K446) (UniProt P06756)”, 2.59 (inactive).
For “LAMA5 (lysine site: K2481) (UniProt O15230)” the value was 1.15 (active); for “CLTC (lysine site: K389) (UniProt Q00610)”, 5.78 (inactive); for “EPHA2 (lysine site: K475) (UniProt P29317)”, 2.38 (inactive).
On to GPI (lysine site: K89) (UniProt P06744), for which the “lysine labeling ratio R10:1” value was 1.12 (active).
For UniProt Q16790 (lysine site: K133) the value was 8.23 (inactive); for “PTBP1 (lysine site: K137) (UniProt P26599)”, 3.2 (inactive).
To “EWSR1 (lysine site: K644) (UniProt Q01844)” belongs 1.76 (active).
For “LAMB1 (lysine site: K215) (UniProt P07942)” the value was 2.29 (inactive); for UniProt P62249 (lysine site: K131), 2.97 (inactive); for B2M (lysine site: K26) (UniProt P61769), 10.1 (inactive).
With “ENG (lysine site: K513) (UniProt P17813)”, the “lysine labeling ratio R10:1” value was 4.09 (inactive).
For the target “HNRNPU (lysine site: K31) (UniProt Q00839)”, the “lysine labeling ratio R10:1” value was 1.72 (active).
Take “LPL (lysine site: K129) (UniProt P06858)”: the “lysine labeling ratio R10:1” value is 1.65 (active).
For “ATP6V0D1 (lysine site: K77) (UniProt P61421)” the value was 1.33 (active).
To UniProt P16144 (lysine site: K46) belongs 10.1 (inactive).
For “ITGB1 (lysine site: K87) (UniProt P05556)” the value was 2.04 (inactive); for “FOLR1 (lysine site: K41) (UniProt P15328)”, 1.41 (active).
UniProt Q15149 (lysine site: K1175): the “lysine labeling ratio R10:1” value was 1.67 (active).
To “THBS1 (lysine site: K919) (UniProt P07996)” belongs 1.72 (active); to “KRAS (lysine site: K128) (UniProt P01116)”, 1.02 (active).
For “ITGA1 (lysine site: K711) (UniProt P56199)” the value was 3.16 (inactive); for “VAPA (lysine site: K205) (UniProt Q9P0L0)”, 7.76 (inactive); for UniProt P60842 (lysine site: K309), 1.73 (active).
For UniProt P83731 (lysine site: K93) the value was 6.58 (inactive); for JTB (lysine site: K94) (UniProt O76095), 5.2 (inactive).
Regarding “EGFR (lysine site: K294) (UniProt P00533)”, the “lysine labeling ratio R10:1” value was 3.59 (inactive).
Take “VCL (lysine site: K778) (UniProt P18206)”: the “lysine labeling ratio R10:1” value is 1.11 (active).
To “LAMB1 (lysine site: K1746) (UniProt P07942)” belongs 3.26 (inactive); to “APOO (lysine site: K51) (UniProt Q9BUR5)”, 0.799 (active); to “PTGFRN (lysine site: K579) (UniProt Q9P2B2)”, 2.67 (inactive).
To “IMPDH2 (lysine site: K422) (UniProt P12268)” belongs 1.55 (active); to “FRAS1 (lysine site: K1158) (UniProt Q86XX4)”, 1.34 (active).
To “XRCC6 (lysine site: K114) (UniProt P12956)” belongs 2.12 (inactive).
In the case of “EPHB2 (lysine site: K158) (UniProt P29323)”, the “lysine labeling ratio R10:1” value was 2.25 (inactive).
For UniProt P60866 (lysine site: K75) the value was 1.91 (active).
For “MYH9 (lysine site: K656) (UniProt P35579)” the value was 2.88 (inactive).

(Values after the supplement of paper PMC11001985.)
